Tests used:
Assay in all cases: relative growth (AUC of 72 h growth curve relative to DMSO control, dAUC) (ratio); higher = more growth (less inhibition), active = hit call of the paper
Settings in all cases: 20 µM;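 active = growth AUC significantly below the DMSO wells by Dunnett test; inactive = the rest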
[1] = compound: C=CCOC(Cn1ccnc1)c1ccc(Cl)cc1Cl
Procedure, shortened: (§1)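 Isolates from Icelandic stream sediments and Silwood Park soil, along with whole sediment communities, were grown in Luria–Bertani medium to carrying capacity and diluted 1:100 into 96-well plates with each chemical at 20 µM (1% DMSO). A600 was measured hourly for 72 h, and values were averaged over three biological replicates. Relative growth (dAUC) is the spline-integrated growth-curve area over the mean of the DMSO controls.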

[2] = compound: CC(=O)CC(c1ccccc1)c1c(O)c2ccccc2oc1=O
Procedure, shortened: as §1

[3] = compound: CC1COc2ccccc2N1C(=O)C(Cl)Cl
Procedure, shortened: as §1

[4] = compound: CCCCC(CC)CN1C(=O)[C@@H]2[C@H](C1=O)[C@@H]1C=C[C@H]2C1 (mixture of isomers)
Procedure, shortened: as §1

[5] = compound: CCCCCCCCc1c(CC)nc2ncnn2c1N
Procedure, shortened: as §1

[6] = compound: CCCCOCCOCCOCc1cc2c(cc1CCC)OCO2
Procedure, shortened: as §1

[7] = compound: CCCOC(=O)NCCCN(C)C
Procedure, shortened: as §1

[8] = compound: COC(=O)c1csc(C)c1S(=O)(=O)NC(=O)n1nc(OC)n(C)c1=O
Procedure, shortened: as §1

[9] = compound: Cc1ccc(C(C)NC(=O)[C@@H](NC(=O)OC(C)C)C(C)C)cc1
Procedure, shortened: as §1

[10] = compound: Cc1nn(C)c(Oc2ccccc2)c1/C=N/OCc1ccc(C(=O)OC(C)(C)C)cc1
Procedure, shortened: as §1

[11] = compound: Cn1cc(C(=O)Nc2ccc(F)cc2-c2ccc(Cl)c(Cl)c2)c(C(F)F)n1
Procedure, shortened: as §1

[12] = compound: Cn1cc(C(=O)Nc2ccccc2-c2cc(F)c(F)c(F)c2)c(C(F)F)n1
Procedure, shortened: as §1

[13] = compound: O=C(NCc1ncc(C(F)(F)F)cc1Cl)c1c(Cl)cccc1Cl
Procedure, shortened: as §1

[14] = compound: Oc1c(Cl)cc(Cl)c(Cl)c1Cc1c(O)c(Cl)cc(Cl)c1Cl
Procedure, shortened: as §1

[15] = compound: S=C([S-])NCCNC(=S)[S-].S=C([S-])NCCNC(=S)[S-].[Mn+2].[Zn+2]
Procedure, shortened: as §1

[16] = compound: c1ccc2[nH]c(-c3cscn3)nc2c1
Procedure, shortened: as §1

Row | Target | relative growth [1] | relative growth [2] | relative growth [3] | relative growth [4] | relative growth [5] | relative growth [6] | relative growth [7] | relative growth [8] | relative growth [9] | relative growth [10] | relative growth [11] | relative growth [12] | relative growth [13] | relative growth [14] | relative growth [15] | relative growth [16]
1 | Community 9 | 0.764 (inactive) | 0.985 (inactive) | 1.02 (inactive) | 0.846 (inactive) | 1.02 (inactive) | 0.906 (inactive) | 1 (inactive) | 1.1 (inactive) | 0.905 (inactive) | 0.906 (inactive) | 0.839 (inactive) | 1.05 (inactive) | 1.03 (inactive) | 0.306 (active) | 1.03 (inactive) | 0.911 (inactive)
2 | Prolinoborus 1 (Prolinoborus fasciculus) | 0.664 (active) | 0.986 (inactive) | 0.921 (inactive) | 0.937 (inactive) | 0.883 (inactive) | 0.915 (inactive) | 1.04 (inactive) | 1.02 (inactive) | 1.02 (inactive) | 0.945 (inactive) | 0.947 (inactive) | 1.01 (inactive) | 0.999 (inactive) | 0.0191 (active) | 0.861 (inactive) | 0.964 (inactive)
3 | Arthrobacter 1 (Arthrobacter humicola) | 0.626 (active) | 1.01 (inactive) | 0.901 (inactive) | 0.835 (inactive) | 0.931 (inactive) | 1.01 (inactive) | 1.04 (inactive) | 1.12 (inactive) | 0.932 (inactive) | 1.26 (inactive) | 0.846 (inactive) | 0.99 (inactive) | 0.993 (inactive) | 0.00912 (active) | 0.994 (inactive) | 0.932 (inactive)
4 | Pseudomonas 1 (Pseudomonas baetica) | 1.01 (inactive) | 1.09 (inactive) | 1.04 (inactive) | 1.13 (inactive) | 0.923 (inactive) | 1.04 (inactive) | 0.968 (inactive) | 1.1 (inactive) | 1.06 (inactive) | 1.14 (inactive) | 1.15 (inactive) | 0.984 (inactive) | 1.04 (inactive) | 0.559 (active) | 0.921 (inactive) | 0.944 (inactive)
5 | Pseudomonas 6 (Pseudomonas sp.) | 0.901 (inactive) | 1.13 (inactive) | 1.09 (inactive) | 1.1 (inactive) | 0.937 (inactive) | 1.14 (inactive) | 0.948 (inactive) | 1.09 (inactive) | 1.12 (inactive) | 1.09 (inactive) | 0.974 (inactive) | 1.04 (inactive) | 1.05 (inactive) | 0.0758 (active) | 0.926 (inactive) | 0.884 (inactive)
6 | Community 7 | 0.922 (inactive) | 1.03 (inactive) | 0.994 (inactive) | 0.872 (inactive) | 1.03 (inactive) | 1.04 (inactive) | 1.12 (inactive) | 1.02 (inactive) | 1.08 (inactive) | 1 (inactive) | 1.06 (inactive) | 1.05 (inactive) | 1.07 (inactive) | 0.468 (inactive) | 1.12 (inactive) | 1.03 (inactive)
7 | Paenibacillus 1 (Paenibacillus castaneae) | 0.0487 (active) | 0.878 (inactive) | 0.947 (inactive) | 0.923 (inactive) | 0.906 (inactive) | 1 (inactive) | 1.08 (inactive) | 1.03 (inactive) | 0.947 (inactive) | 0.866 (inactive) | 0.835 (inactive) | 1.01 (inactive) | 1.04 (inactive) | 0.0147 (active) | 0.978 (inactive) | 0.987 (inactive)
8 | Flavobacterium 2 (Flavobacterium succinicans) | 0.489 (active) | 0.983 (inactive) | 0.926 (inactive) | 0.916 (inactive) | 0.961 (inactive) | 0.976 (inactive) | 1.03 (inactive) | 1 (inactive) | 0.933 (inactive) | 0.952 (inactive) | 0.849 (inactive) | 0.962 (inactive) | 0.966 (inactive) | 0.0105 (active) | 1.13 (inactive) | 1.03 (inactive)
9 | Arthrobacter 2 (Arthrobacter humicola) | 0.195 (active) | 0.972 (inactive) | 0.871 (inactive) | 0.869 (inactive) | 0.929 (inactive) | 0.384 (active) | 1.07 (inactive) | 1 (inactive) | 0.87 (inactive) | 0.771 (inactive) | 0.627 (inactive) | 0.983 (inactive) | 0.96 (inactive) | 0.00995 (active) | 0.932 (inactive) | 1.19 (inactive)
10 | Pseudomonas 2 (Pseudomonas vancouverensis) | 0.914 (inactive) | 1 (inactive) | 0.989 (inactive) | 1.01 (inactive) | 0.969 (inactive) | 0.974 (inactive) | 0.987 (inactive) | 1.02 (inactive) | 0.996 (inactive) | 1.11 (inactive) | 0.967 (inactive) | 1.01 (inactive) | 0.98 (inactive) | 0.0738 (active) | 0.947 (inactive) | 0.959 (inactive)
11 | Hymenobacter 1 (Hymenobacter glaciei) | 0.768 (inactive) | 1.08 (inactive) | 0.952 (inactive) | 0.932 (inactive) | 1.05 (inactive) | 0.845 (inactive) | 1.07 (inactive) | 1.08 (inactive) | 0.999 (inactive) | 1.06 (inactive) | 0.927 (inactive) | 0.91 (inactive) | 1 (inactive) | 0.00356 (active) | 0.998 (inactive) | 0.917 (inactive)
12 | Aeromonas 3 (Aeromonas popoffii) | 0.933 (inactive) | 0.992 (inactive) | 0.988 (inactive) | 0.988 (inactive) | 1 (inactive) | 1.04 (inactive) | 1.02 (inactive) | 1.03 (inactive) | 1.03 (inactive) | 1.01 (inactive) | 0.999 (inactive) | 1.04 (inactive) | 1.04 (inactive) | 0.00174 (active) | 1.11 (inactive) | 1.04 (inactive)
13 | Pseudomonas 3 (Pseudomonas mandelii) | 1.01 (inactive) | 1.06 (inactive) | 1.07 (inactive) | 1.05 (inactive) | 0.984 (inactive) | 1.04 (inactive) | 1.04 (inactive) | 1.04 (inactive) | 1.08 (inactive) | 1.09 (inactive) | 1.03 (inactive) | 1 (inactive) | 0.984 (inactive) | 0.00168 (active) | 0.907 (inactive) | 0.96 (inactive)
14 | Community 10 | 0.783 (inactive) | 0.872 (inactive) | 0.795 (inactive) | 0.665 (inactive) | 0.99 (inactive) | 0.777 (inactive) | 1.02 (inactive) | 0.965 (inactive) | 0.84 (inactive) | 0.714 (inactive) | 0.742 (inactive) | 1.03 (inactive) | 0.996 (inactive) | 0.51 (active) | 1.11 (inactive) | 1.16 (inactive)
15 | Pseudomonas 4 (Pseudomonas peli) | 0.952 (inactive) | 0.978 (inactive) | 0.938 (inactive) | 0.959 (inactive) | 0.99 (inactive) | 0.961 (inactive) | 0.995 (inactive) | 1.03 (inactive) | 0.968 (inactive) | 1.01 (inactive) | 0.979 (inactive) | 0.992 (inactive) | 0.981 (inactive) | 0.00176 (active) | 0.927 (inactive) | 0.928 (inactive)
16 | Oryzobacter 1 (Oryzobacter terrae) | 0.0303 (active) | 1.04 (inactive) | 1.15 (inactive) | 1.27 | 1.07 (inactive) | 1.18 (inactive) | 1.02 (inactive) | 1.13 (inactive) | 1.09 (inactive) | 1.17 (inactive) | 1.12 (inactive) | 0.91 (inactive) | 1.06 (inactive) | 0.00191 (active) | 0.909 (inactive) | 1.15 (inactive)
